{"source": "PubChem BioAssay (NCI)", "note": "This is part of a sample that, as a whole, favours compounds with a hit. Of some 83,000 tested, about 20% had one in any assay.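 Growth was measured after 48 h exposure to one concentration of compound in 96-well plates. Values under 10 count as active.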 Calls of active or inactive are those of the source."}
{"tested_on": "MDA-MB-468 breast", "assay": "NCI-60 one-dose screen, 48 h (100 = growth as untreated, 0 = no growth, -100 = all killed)", "details": "10 µM unless noted"}
{"molecule": "O=C(c1ccccc1)C(Br)[N+](=O)[O-]", "note": "(centres undefined)", "growth": "114% (inactive)"}
{"molecule": "NC(=S)N1N=C(c2ccccc2)CC1c1cn(-c2ccccc2)nc1-c1ccc(OCc2ccccc2)cc1", "note": "(centres undefined)", "growth": "102% (inactive)"}
{"molecule": "CCCC#CCN(CC)CC", "growth": "99.1% (inactive)"}
{"molecule": "c1cc[c]([Bi]([c]2ccccc2)[c]2ccccc2)cc1", "growth": "84.7% (inactive)"}
